Source: the supplement of paper PMC9433436
± gives the standard deviation of the averaged measurements. In all, about 4,100 sequences were measured (“relative kcat/Km (krel) vs genomic leader AAAGAU”: median about 1.7, highest 2% from about 6.5 on). The full list was thinned out, with the highest values kept by preference.

Target: T1, E. coli RNase P holoenzyme (M1 P RNA + rnpA protein) (UniProt P0A7Y8)
T1 sequence: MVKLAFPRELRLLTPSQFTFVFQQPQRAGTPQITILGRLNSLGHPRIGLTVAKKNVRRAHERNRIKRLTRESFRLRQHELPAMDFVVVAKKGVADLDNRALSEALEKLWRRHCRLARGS
Test: relative kcat/Km (krel) vs genomic leader AAAGAU (relative (reference leader = 1)); higher = faster RNase P cleavage
Protocol: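 HTS-Kin: a pool of ptRNA-Met (21C construct) with all 4096 combinations of 5' leader nucleotides N(-6) to N(-1) was processed in vitro by E. coli RNase P (P RNA + rnpA/C5 protein) under multiple-turnover conditions at 37 C, pH 8, 17.5 mM MgCl2. Residual substrate was Illumina-sequenced at several fractions reacted, and relative kcat/Km (krel) was computed by internal competition kinetics, calibrated to the genomic leader (AAAGAU = 1). The listed hexamer is the varied N(-6)..N(-1) leader (DNA letters), and it sits between a fixed 5' stem-loop flank (GCAUGCACGAAAGUGCGUGCUAUGAA) and the mature tRNA-Met starting GGCUACGUAGCUCAGUUGG. Two technical replicates are averaged.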

[1] = fraction of substrate reacted: ~9-10% (9.79% repeat 1, 9.1% repeat 2)
[2] = fraction of substrate reacted: ~13-16% (15.68% repeat 1, 13.17% repeat 2)
[3] = fraction of substrate reacted: ~26-29% (28.66% repeat 1, 26.4% repeat 2)

Sequence	relative kcat/Km [1]	relative kcat/Km [2]	relative kcat/Km [3]
GTCCGG	–	–	1.17 ± 0.26
GTACGC	2 ± 0.098	2.7 ± 0.46	3.72 ± 1.3
ATAGGT	–	–	2.15 ± 1.4
TACTAG	3.46 ± 2	3.248 ± 0.0033	5.53 ± 2
GTCACT	3.36 ± 0.97	3.29 ± 0.15	6.31 ± 2.5
CCCTAG	3.11 ± 1.7	2.55 ± 0.57	4.45 ± 1.2
GATCAT	2.26 ± 0.96	3.62 ± 0.21	5.17 ± 1.7
TCTCGG	1.19 ± 1.1	0.684 ± 0.45	1.04 ± 0.15
AACCAT	2.62 ± 1.1	2.62 ± 0.3	4.77 ± 2
GACTAC	4 ± 0.5	6.14 ± 3	8.43 ± 3.9
TACTGC	3.83 ± 1.5	4.1 ± 0.86	5.96 ± 1.5
TCGCAT	2.12 ± 0.11	3.11 ± 0.57	5.13 ± 2.3
GTATAC	3.66 ± 2.2	4.72 ± 0.97	6.65 ± 2.7
GACTTA	3.03 ± 0.62	4.15 ± 0.96	5.78 ± 2.2
TTTTTT	3.31 ± 1.9	3.41 ± 0.27	4.9 ± 1.7
GGCGCA	1.73 ± 0.44	2 ± 1.2	3.02 ± 1.3
TCCACT	2.76 ± 1.1	3.06 ± 0.4	4.72 ± 1.1
CAAAAA	1.14 ± 0.13	0.985 ± 0.72	2.42 ± 0.98
TGTTCT	1.986 ± 0.0021	2.58 ± 0.73	4.41 ± 1.8
TCCATC	3.7 ± 1.8	3.95 ± 0.47	6.33 ± 2.3
TAAGGC	1.46 ± 0.72	–	2.44 ± 2.2
CTCGTC	2.68 ± 0.76	3.41 ± 0.98	5.19 ± 2
CCCTTT	2.73 ± 0.52	3.73 ± 1.1	5.02 ± 2
AGTTCG	–	0.601 ± 0.24	1.95 ± 0.2
AGAGGG	–	–	0.989 ± 0.85

Sequence	relative kcat/Km [1]	relative kcat/Km [2]	relative kcat/Km [3]
ATCTGG	0.825 ± 0.53	–	1.46 ± 0.34
CTCGAA	4.31 ± 0.54	6.4 ± 1.7	8.12 ± 3.5
CTCTTG	2.31 ± 1.9	1.64 ± 0.35	3.11 ± 0.5
CAAAAC	1.4 ± 0.17	1.59 ± 0.4	2.51 ± 0.41
TATCAC	4.08 ± 2.5	4.88 ± 0.12	7.11 ± 2.8
ACCCAC	3.6 ± 1.7	3.71 ± 0.7	5.48 ± 1.8
TTCCAT	4.71 ± 0.96	7.43 ± 1.3	10.3 ± 4.6
TTCCGT	–	2.19 ± 1.9	2.5 ± 1.8
ATCAGC	2.87 ± 0.62	3.75 ± 1	5.41 ± 1.6
ATTACA	2.55 ± 1.5	2.08 ± 0.14	2.94 ± 1.2
TACATT	3.85 ± 1.4	5.11 ± 0.79	7.56 ± 3.7
CACAAA	3.35 ± 0.11	4.93 ± 1.2	6.59 ± 2.9
ATCGGC	–	–	1.97 ± 1.5
TTCATG	2 ± 2	2.08 ± 0.48	4.3 ± 1.5
TGTCAG	–	1.4 ± 0.17	3.3 ± 0.62
CAGAGG	–	–	0.599 ± 0.16
GGTAAG	1.39 ± 1.3	0.931 ± 0.053	2.32 ± 1.1
TCCGGA	1.02 ± 0.16	1.33 ± 0.95	1.83 ± 1.3
CCGCGC	2.23 ± 0.85	1.53 ± 0.98	1.76 ± 0.15
TGTCGC	1.87 ± 0.089	2.92 ± 1.1	5.09 ± 2.2
TTTTAA	4.32 ± 1.7	4.88 ± 0.61	6.68 ± 2.5
ACGTAT	2.73 ± 1.2	3.73 ± 1.2	5 ± 1.8
AACAAG	–	1.32 ± 0.57	3.26 ± 0.69
GACATT	3.42 ± 0.26	4.33 ± 1.3	6.4 ± 3.1
TTGTAG	2.4 ± 1.1	1.92 ± 0.36	3.78 ± 0.77

Sequence	relative kcat/Km [1]	relative kcat/Km [2]	relative kcat/Km [3]
CCTTAC	3.84 ± 2.1	4.83 ± 0.16	5.67 ± 1.9
TAATCT	1.87 ± 1.1	3.08 ± 0.23	4.22 ± 1.6
GACTAA	4.15 ± 1.9	5.64 ± 1.3	8.21 ± 3.3
TCCTGC	4.64 ± 1.6	5.78 ± 1.5	7.5 ± 3.9
CATTAT	4.62 ± 1.6	6.32 ± 1.1	8.59 ± 3.6
TAGGTG	–	–	0.812 ± 0.66
ATTTAC	4.31 ± 1.7	4.75 ± 0.58	6.43 ± 2.2
CGATAT	3.51 ± 0.4	5.17 ± 2.6	6.68 ± 3
GTTTAT	3.69 ± 0.5	5.18 ± 1.8	8 ± 3.7
CAACCC	1.41 ± 0.43	1.26 ± 0.56	1.22 ± 0.096
GAAGAT	1.93 ± 1.7	1.36 ± 0.085	1.34 ± 0.35
GGCAAA	2.21 ± 1	3.13 ± 0.17	3.46 ± 0.93
ACATAT	2.86 ± 0.79	4.26 ± 0.58	6.5 ± 3.1
ACTAAC	1.48 ± 0.31	1.42 ± 0.44	2.32 ± 0.65
GCTCGG	0.809 ± 0.37	0.268 ± 0.21	0.748 ± 0.15
TGGAAA	1.63 ± 1.1	0.838 ± 0.78	1.61 ± 0.29
CATTAA	3.66 ± 2.4	4.11 ± 0.12	5.92 ± 2
TGTTAT	3.17 ± 1.4	4.69 ± 0.22	6.81 ± 2.8
GACGCT	2.24 ± 0.19	2.17 ± 0.8	3.11 ± 1.4
ACGAAA	1.79 ± 0.39	1.66 ± 0.37	2.72 ± 1.1
AGTCAT	3.31 ± 1.6	5 ± 1.1	6.79 ± 3.2
AACAAT	1.84 ± 0.24	3.26 ± 0.41	4.49 ± 1.9
AGCTAT	4.03 ± 1.8	3.39 ± 1.1	5.23 ± 1.9
TCCGAA	5.05 ± 1.9	6.23 ± 1.9	9.05 ± 3.9
TTGAGC	1.16 ± 0.28	1.24 ± 0.71	1.47 ± 0.22

Sequence	relative kcat/Km [1]	relative kcat/Km [2]	relative kcat/Km [3]
GCGCAT	1.99 ± 0.76	2.09 ± 1.1	3.07 ± 1.8
CCAGCA	1.37 ± 0.54	0.452 ± 0.45	0.927 ± 0.46
GTTTAC	3.75 ± 0.76	4.65 ± 0.88	7.14 ± 3
GCCTGC	2.23 ± 0.7	3.39 ± 0.37	4.68 ± 2.1
CTACAC	2.87 ± 1.7	3 ± 0.59	4.74 ± 1.4
GTATAA	3.41 ± 1.2	4.18 ± 0.35	5.6 ± 2
TATGCC	2.71 ± 0.41	1.72 ± 0.22	2.97 ± 1.5
TACTAT	4.15 ± 0.89	6.07 ± 1.3	9 ± 3.9
CACGCT	1.83 ± 0.24	2.25 ± 0.6	3.03 ± 0.94
ATTTGC	3.17 ± 0.9	3.69 ± 0.87	5.35 ± 1.6
CTCTGC	3.95 ± 0.21	5.74 ± 1.6	7.34 ± 3
TGTTGC	2.72 ± 0.32	2.95 ± 0.082	4.88 ± 1.9
TAAACA	1.85 ± 0.81	1.35 ± 0.24	1.75 ± 0.52
AATTTG	–	–	0.989 ± 0.62
CTCCGC	3.56 ± 0.068	4.98 ± 1.7	6.8 ± 2.7
CTCATA	3.84 ± 2.5	4.93 ± 0.27	6.23 ± 2.5
TACTAC	5.21 ± 2	6.73 ± 1.9	9.59 ± 4
TGTCAT	3.5 ± 1.3	4.28 ± 1.1	6.84 ± 3.2
CGTTTA	2.35 ± 0.28	3.11 ± 0.48	4.14 ± 1.4
TCTAAG	2.04 ± 1.6	1.47 ± 0.52	2.47 ± 0.27
TTTTGC	3.65 ± 1.3	4.42 ± 1.1	6.61 ± 2.8
TACAAC	3.75 ± 1.9	5.24 ± 0.76	7.11 ± 3
